The results in this text go back to ChEMBL document CHEMBL2218924, “A broad activity screen in support of a chemogenomic map for kinase signalling research and drug discovery” (Biochem J, 2013).

Test [1] concerns the target T1, Serine/threonine-protein kinase BRSK1 (Homo sapiens) (UniProt Q8TDC3).
T1 sequence (whole entry): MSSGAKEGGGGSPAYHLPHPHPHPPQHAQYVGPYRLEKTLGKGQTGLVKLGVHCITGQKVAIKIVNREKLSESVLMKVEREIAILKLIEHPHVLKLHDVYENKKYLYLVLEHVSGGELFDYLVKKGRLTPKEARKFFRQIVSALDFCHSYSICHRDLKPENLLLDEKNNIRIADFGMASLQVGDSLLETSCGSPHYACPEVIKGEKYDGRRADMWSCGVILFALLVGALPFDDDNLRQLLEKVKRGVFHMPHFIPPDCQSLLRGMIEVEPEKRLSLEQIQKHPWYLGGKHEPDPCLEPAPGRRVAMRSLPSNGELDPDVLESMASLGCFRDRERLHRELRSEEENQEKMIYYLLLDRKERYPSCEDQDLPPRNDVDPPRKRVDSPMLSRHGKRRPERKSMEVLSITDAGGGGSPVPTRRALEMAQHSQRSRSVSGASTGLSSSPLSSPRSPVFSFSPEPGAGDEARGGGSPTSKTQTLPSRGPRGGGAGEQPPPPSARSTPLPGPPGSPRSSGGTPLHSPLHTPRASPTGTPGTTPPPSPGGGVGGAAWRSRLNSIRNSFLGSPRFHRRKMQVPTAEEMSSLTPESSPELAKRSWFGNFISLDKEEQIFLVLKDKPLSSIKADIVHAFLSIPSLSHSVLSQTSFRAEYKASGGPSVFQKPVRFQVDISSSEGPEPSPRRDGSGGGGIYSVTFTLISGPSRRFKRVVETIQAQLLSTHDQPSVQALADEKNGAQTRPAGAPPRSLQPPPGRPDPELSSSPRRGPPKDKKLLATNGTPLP
The note with it: at 1 µM.

The target in test [2] is T1, Serine/threonine-protein kinase BRSK1 (Homo sapiens). The note with it: at 10 µM.
Test [3] deals with T2, Serine/threonine-protein kinase BRSK2 (Homo sapiens) (UniProt Q8IWQ3).
T2 sequence (whole entry): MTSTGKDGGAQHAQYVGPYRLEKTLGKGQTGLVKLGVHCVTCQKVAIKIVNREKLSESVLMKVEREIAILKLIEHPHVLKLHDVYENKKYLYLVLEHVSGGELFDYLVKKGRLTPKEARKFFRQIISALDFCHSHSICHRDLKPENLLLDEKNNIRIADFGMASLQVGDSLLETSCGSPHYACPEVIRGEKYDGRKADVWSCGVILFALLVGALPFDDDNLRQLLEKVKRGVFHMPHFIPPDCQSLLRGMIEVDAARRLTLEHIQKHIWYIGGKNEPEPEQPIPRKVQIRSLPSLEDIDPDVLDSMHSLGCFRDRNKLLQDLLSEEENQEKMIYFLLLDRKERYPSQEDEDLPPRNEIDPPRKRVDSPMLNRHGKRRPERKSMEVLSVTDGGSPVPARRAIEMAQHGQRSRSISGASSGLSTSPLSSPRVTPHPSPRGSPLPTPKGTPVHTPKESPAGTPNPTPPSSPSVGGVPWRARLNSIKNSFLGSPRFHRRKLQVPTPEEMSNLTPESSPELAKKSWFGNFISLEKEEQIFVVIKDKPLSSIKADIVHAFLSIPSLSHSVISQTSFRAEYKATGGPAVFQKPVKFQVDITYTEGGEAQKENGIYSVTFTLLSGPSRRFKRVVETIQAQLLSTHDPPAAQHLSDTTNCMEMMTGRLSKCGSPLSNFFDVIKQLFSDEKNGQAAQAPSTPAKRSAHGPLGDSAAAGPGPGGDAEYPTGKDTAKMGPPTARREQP
The note with it: at 1 µM.

The target in test [4] is T2, Serine/threonine-protein kinase BRSK2 (Homo sapiens). The note with it: at 10 µM.
In test [5] the target is T3, Cyclin-dependent kinase 1/cyclin B1 (Homo sapiens) (UniProt P06493+P14635). The conditions noted are these: at 1 µM.
The target of test [6] is T3, Cyclin-dependent kinase 1/cyclin B1 (Homo sapiens). The note with it: at 10 µM.
Test [7] deals with T4, Cyclin-dependent kinase 2/cyclin A (Homo sapiens) (UniProt P24941+P20248+P78396). The conditions noted are these: at 1 µM.
The target in test [8] is T4, Cyclin-dependent kinase 2/cyclin A (Homo sapiens). The conditions noted are these: at 10 µM.
The target in test [9] is T5, Cyclin-dependent kinase 2/cyclin E (Homo sapiens) (UniProt P24864+P24941+O96020). The conditions noted are these: at 1 µM.
Test [10] has as its target T5, Cyclin-dependent kinase 2/cyclin E (Homo sapiens). The conditions noted are these: at 10 µM.
Test [11] concerns the target T6, CDK3/cyclin E (Homo sapiens) (UniProt P24864+O96020+Q00526). The note with it: at 1 µM.
Test [12] deals with T6, CDK3/cyclin E (Homo sapiens). The conditions noted are these: at 10 µM.
Test [13] has as its target T7, Cyclin-dependent kinase 5/CDK5 activator 1 (Homo sapiens) (UniProt Q00535+Q15078). The note with it: at 1 µM.
Test [14] has as its target T7, Cyclin-dependent kinase 5/CDK5 activator 1 (Homo sapiens). The note with it: at 10 µM.
Test [15] has the same target. The conditions noted are these: at 1 µM. The source holds these as a separate data set.
The target is the same in test [16]. The conditions noted are these: at 10 µM. This is another data set of the same source.
Test [17] has as its target T8, CDK6/cyclin D3 (Homo sapiens) (UniProt P30281+Q00534). The conditions noted are these: at 1 µM.
In test [18] the target is T8, CDK6/cyclin D3 (Homo sapiens). The note with it: at 10 µM.
The target in test [19] is T9, Cyclin-dependent kinase 7/ cyclin H (Homo sapiens) (UniProt P51946+P50613). The note with it: at 1 µM.
For test [20], the target named is T9, Cyclin-dependent kinase 7/ cyclin H (Homo sapiens). The conditions noted are these: at 10 µM.

T3 sequence (P06493 whole entry, looked up): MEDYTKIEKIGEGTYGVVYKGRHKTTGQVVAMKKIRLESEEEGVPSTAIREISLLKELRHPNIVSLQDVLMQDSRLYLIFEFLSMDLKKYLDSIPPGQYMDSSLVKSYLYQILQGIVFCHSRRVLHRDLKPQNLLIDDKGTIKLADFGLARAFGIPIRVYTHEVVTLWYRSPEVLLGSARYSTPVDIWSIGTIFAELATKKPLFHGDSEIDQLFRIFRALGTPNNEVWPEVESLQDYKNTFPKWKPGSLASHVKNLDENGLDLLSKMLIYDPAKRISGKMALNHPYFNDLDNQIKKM
T3 sequence (P14635 whole entry, looked up): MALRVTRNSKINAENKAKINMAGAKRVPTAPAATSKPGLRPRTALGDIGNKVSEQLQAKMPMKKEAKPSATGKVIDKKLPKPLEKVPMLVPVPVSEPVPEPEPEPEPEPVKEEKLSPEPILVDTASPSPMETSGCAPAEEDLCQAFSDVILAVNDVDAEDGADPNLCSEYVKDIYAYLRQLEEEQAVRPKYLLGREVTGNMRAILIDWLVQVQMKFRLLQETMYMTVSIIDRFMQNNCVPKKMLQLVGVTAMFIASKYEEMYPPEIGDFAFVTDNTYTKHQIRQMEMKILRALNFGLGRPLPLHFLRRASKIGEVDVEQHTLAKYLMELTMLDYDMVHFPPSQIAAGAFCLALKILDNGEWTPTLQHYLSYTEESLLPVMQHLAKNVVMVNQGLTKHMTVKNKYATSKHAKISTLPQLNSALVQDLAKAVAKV
T7 sequence (Q00535 whole entry): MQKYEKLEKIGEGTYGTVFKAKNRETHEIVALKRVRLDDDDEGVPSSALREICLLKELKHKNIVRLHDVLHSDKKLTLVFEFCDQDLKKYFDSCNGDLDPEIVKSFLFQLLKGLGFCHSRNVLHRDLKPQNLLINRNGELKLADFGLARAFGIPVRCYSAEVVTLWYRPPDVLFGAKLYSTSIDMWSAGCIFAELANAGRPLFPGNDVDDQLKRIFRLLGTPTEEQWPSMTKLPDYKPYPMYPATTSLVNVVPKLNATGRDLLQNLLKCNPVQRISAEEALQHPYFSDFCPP
T7 sequence (Q15078 99-307 partner limits assumed): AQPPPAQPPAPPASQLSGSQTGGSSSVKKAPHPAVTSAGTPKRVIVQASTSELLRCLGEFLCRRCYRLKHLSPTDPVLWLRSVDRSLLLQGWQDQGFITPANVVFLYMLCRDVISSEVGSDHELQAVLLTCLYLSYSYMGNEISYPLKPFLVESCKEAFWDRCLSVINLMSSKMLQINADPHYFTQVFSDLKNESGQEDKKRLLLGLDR
T6 sequence (O96020 whole entry, looked up): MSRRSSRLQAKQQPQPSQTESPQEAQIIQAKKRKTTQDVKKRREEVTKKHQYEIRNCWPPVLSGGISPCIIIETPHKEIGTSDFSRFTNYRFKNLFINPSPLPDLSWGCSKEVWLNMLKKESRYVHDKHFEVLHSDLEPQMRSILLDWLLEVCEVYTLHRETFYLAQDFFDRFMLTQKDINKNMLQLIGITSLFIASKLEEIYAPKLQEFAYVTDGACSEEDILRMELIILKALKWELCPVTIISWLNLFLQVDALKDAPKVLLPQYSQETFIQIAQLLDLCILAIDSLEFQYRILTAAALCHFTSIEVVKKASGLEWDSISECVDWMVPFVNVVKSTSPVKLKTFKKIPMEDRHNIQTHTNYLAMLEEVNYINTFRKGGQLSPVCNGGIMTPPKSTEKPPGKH
T6 sequence (P24864 whole entry, looked up): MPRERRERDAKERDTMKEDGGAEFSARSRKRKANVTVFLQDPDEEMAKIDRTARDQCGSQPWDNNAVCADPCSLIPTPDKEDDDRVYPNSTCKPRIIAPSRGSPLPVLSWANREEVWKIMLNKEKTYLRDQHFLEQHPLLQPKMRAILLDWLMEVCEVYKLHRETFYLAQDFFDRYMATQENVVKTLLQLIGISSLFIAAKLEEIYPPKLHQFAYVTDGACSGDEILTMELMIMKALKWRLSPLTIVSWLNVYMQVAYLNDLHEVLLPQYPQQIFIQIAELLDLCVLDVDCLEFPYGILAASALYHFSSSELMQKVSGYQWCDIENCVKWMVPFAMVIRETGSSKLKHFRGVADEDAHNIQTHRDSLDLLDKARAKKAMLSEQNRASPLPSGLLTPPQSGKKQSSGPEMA
T6 sequence (Q00526 whole entry, looked up): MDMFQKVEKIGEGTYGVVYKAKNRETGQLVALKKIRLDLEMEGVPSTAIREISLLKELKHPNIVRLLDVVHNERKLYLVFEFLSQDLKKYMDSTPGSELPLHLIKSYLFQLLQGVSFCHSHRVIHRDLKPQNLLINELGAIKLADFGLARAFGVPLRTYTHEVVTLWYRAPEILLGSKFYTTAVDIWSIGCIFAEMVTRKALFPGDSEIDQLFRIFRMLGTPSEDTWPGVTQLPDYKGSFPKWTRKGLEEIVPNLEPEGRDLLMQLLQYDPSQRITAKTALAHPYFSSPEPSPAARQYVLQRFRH

For the molecule `O=Nc1c(-c2c(O)[nH]c3ccccc23)[nH]c2ccccc12`, the residual activity in [1] came to 13%; in test [2], 12%; in test [3], 10%; in [4], 5%; in [5], 35%; in test [6], 19%. In addition, the residual activity in test [7] was 19%; in test [8], 5%; in [9], 6%; in [10] it was -1%; in test [11] it was 5%; in [12] it was 0%. The residual activity turned out to be 3% in test [13]; 2% in [14]; 5% in test [15]; 1% in test [16]; 16% in test [17]; 5% in test [18]. Besides, the values for the residual activity in test [19] and in test [20] were 42% and 16%, respectively.

On to `Cc1ccc(NC2=CC(=O)c3sc(C)nc3C2=O)cc1`, for which the residual activity was found to be 101% in [1]; 105% in test [2]; 110% in test [3]; 97% in [4]; 101% in test [5]; 106% in [6]. Besides, the residual activity in test [7] came out at 91%; in [8], 91%; in test [9], 97%; in [10] it was 91%; in [11], 92%; in test [12] it was 95%. The residual activity in test [13] came to 102%; in test [14] it was 97%; in [15], 107%; in test [16] it was 87%; in [17], 91%; in test [18] it was 85%. Moreover, the residual activity in test [19] turned out to be 97%; in test [20], 85%.

For `Cn1cnc2cc3c(Nc4cccc(Br)c4)ncnc3cc21`, the residual activity in test [1] came out at 58%; in test [2], 13%; in test [3], 91%; in [4], 62%; in test [5], 103%; in [6] it was 94%. Besides, the residual activity in [7] was found to be 132%; in [8] it was 87%; in [9], 110%; in test [10] it was 102%; in [11], 102%; in [12] it was 81%. For the same molecule, the residual activity is 96% in test [13]; 104% in test [14]; 98% in [15]; 90% in test [16]; 99% in test [17]; 92% in test [18]. For the same molecule, the residual activity in [19] was 84%; in test [20], 102%.

Take `COc1ccc(C(=O)Nc2sc3c(c2C(N)=O)CCCC3)cc1OC`: the residual activity came out at 93% in test [1]; 96% in test [2]; 105% in [3]; 103% in test [4]; 98% in test [5]; 93% in test [6]. The residual activity was 134% in test [7]; 91% in test [8]; 106% in test [9]; 97% in test [10]; 101% in test [11]; 92% in test [12]. Also, the residual activity in [13] was found to be 101%; in test [14], 108%; in test [15], 85%; in test [16], 88%; in test [17] it was 94%; in test [18], 94%. Moreover, the residual activity in [19] is 71%; in [20] it was 114%.

In the case of `O=C1Nc2ccccc2/C1=C1/Nc2ccccc2/C1=N\OCCC(O)CO` (stereo not given), the residual activity in [1] stood at 26%; in [2], 39%; in test [3], 33%; in test [4] it was 4%; in test [5] it was 25%; in [6] it was 6%. In addition, the residual activity came out at 12% in test [7]; 11% in [8]; 9% in test [9]; 4% in test [10]; 21% in test [11]; 2% in [12]. Besides, the residual activity in test [13] worked out at 4%; in test [14], 4%; in test [15] it was 6%; in test [16], 5%; in test [17], 16%; in test [18] it was 4%. Moreover, the residual activity in [19] is 19%; in test [20], 2%.

As to `CCOc1cc2ncnc(Nc3cccc(Br)c3)c2cc1OCC`, the residual activity in test [1] amounted to 12%; in [2], 15%; in test [3], 95%; in test [4], 60%; in [5], 93%; in test [6] it was 89%. In addition, the residual activity in [7] was 136%; in [8] it was 89%; in test [9], 92%; in test [10], 79%; in test [11], 103%; in test [12], 87%. Besides, the residual activity in test [13] was 105%; in [14] it was 97%; in test [15], 95%; in test [16], 81%; in test [17], 96%; in test [18] it was 88%. Also, the results for the residual activity in [19] and in test [20] were 86% and 84%, respectively.

`O=[N+]([O-])c1ccc(-c2nc(-c3ccc(F)cc3)c(-c3ccncc3)[nH]2)cc1`: the residual activity in test [1] worked out at 97%; in test [2], 101%; in [3] it was 118%; in [4] it was 103%; in [5] it was 102%; in test [6] it was 103%. The residual activity came to 90% in test [7]; 79% in test [8]; 105% in [9]; 96% in [10]; 91% in test [11]; 85% in test [12]. In addition, the residual activity in test [13] was 95%; in test [14], 94%; in test [15], 108%; in test [16], 98%; in test [17], 101%; in test [18], 101%. Moreover, the residual activity in test [19] amounted to 101%; in test [20], 90%.
